EPAC1 agonist = activates human EPAC1 exchange factor; O95398; EPAC1 agonist qHTS, biochemical assay; response scale: 100% = response to 6.5 mM cAMP; Potency, µM (titrated, usually from 154 µM), for the others: at the highest dose activation, hits mostly activators; 360,000 compounds, 0.073% hits; further: nearly all actives have a fitted effect of over 60% in size
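Nucleotide exchange assay: 100 nM EPAC1 with 250 nM Rap1B loaded with BODIPY-GDP and 50 uM GDP, room temperature. Fluorescence (480/540 nm) read every 5 min for 30 min; signal change normalized to 6.5 mM cAMP as full agonist.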
EPAC2 antag = blocks human EPAC2 exchange factor; Potency, µM (titrated, usually from 114 µM), for the others: top-dose activity, negative = inhibition, usual class: inhibitors; 360,000 compounds, 0.18% hits; EPAC2 GEF exchange of Rap1B-BODIPY-GDP, fluorescence; Q8WZA2; further: on the % scale 0 is the no-effect control and ±100 the full control effect; nearly all actives have a fitted effect of over 45% in size
EPAC1 antag = blocks human EPAC1 exchange factor; EPAC1 GEF assay, Rap1b-BODIPY-GDP exchange fluorescence; Potency, µM (doses to about 115 µM), inactives show at the highest dose activity change, negative = inhibition, hits mostly inhibitors; 360,000 compounds, 0.14% hits; AID 720709;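 further: plate controls were vehicle for no effect and positive control for full effect; nearly all actives have a fitted effect of over 50% in size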
USP1 inh = inhibitors of human USP1/UAF1 deubiquitinase; recombinant USP1/UAF1, Ub-Rhodamine cleavage fluorescence; AID 743255; Potency, µM (top dose mostly 57.1 µM), without a hit: at the highest dose activity change, negative = inhibition, usual class: inhibitors; 390,000 compounds, 0.23% hits; further: on the % scale 0 is the no-effect control and ±100 the full control effect; nearly all actives have a fitted effect of over 60% in size
Target sequence (O94782 whole entry, looked up): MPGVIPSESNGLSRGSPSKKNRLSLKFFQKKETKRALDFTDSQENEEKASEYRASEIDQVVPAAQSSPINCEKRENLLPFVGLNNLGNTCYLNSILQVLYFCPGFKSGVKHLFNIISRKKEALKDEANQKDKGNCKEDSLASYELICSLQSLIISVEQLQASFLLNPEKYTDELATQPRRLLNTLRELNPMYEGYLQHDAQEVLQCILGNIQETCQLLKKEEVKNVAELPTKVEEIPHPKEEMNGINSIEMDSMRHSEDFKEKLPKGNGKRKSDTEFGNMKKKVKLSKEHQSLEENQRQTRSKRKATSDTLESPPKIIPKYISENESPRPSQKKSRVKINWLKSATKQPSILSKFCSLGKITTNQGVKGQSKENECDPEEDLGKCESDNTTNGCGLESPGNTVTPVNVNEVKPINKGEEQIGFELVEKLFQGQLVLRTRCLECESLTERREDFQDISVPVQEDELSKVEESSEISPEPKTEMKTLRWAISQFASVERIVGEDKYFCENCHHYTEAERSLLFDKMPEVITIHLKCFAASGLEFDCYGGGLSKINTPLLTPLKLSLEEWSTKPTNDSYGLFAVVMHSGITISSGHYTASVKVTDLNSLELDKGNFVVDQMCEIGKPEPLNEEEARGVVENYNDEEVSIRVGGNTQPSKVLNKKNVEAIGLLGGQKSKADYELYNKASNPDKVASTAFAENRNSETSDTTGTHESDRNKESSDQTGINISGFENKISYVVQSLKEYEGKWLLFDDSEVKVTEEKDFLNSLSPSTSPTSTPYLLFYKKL
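1 nM enzyme complex + cpd, 15 min RT; start with Ub-Rho 150nM final; kinetic fluorescence ex 480/em 540, 6 reads q60 s. Buffer 50mM HEPES pH 7.8, 0.5mM EDTA, 0.1 mg/ml BSA, 1mM TCEP, 0.01% Tween-20.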
EPAC2 agonist = activates human EPAC2 exchange factor; Q8WZA2; EPAC2 activation, biochemical qHTS; response scale: 100% = 6.5 mM cAMP response; Potency, µM (top dose mostly 154 µM), without a hit: top-dose activation, most hits filed as activators; 360,000 compounds, 0.079% hits; further: nearly all actives have a fitted effect of over 50% in size
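Compounds were added across a concentration range to EPAC2 (100 nM), RAP1B-BODIPY-GDP (250 nM) and GDP (50 uM). After 5 min at room temperature, fluorescence was recorded at 5-min intervals for 30 min.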
Numbers without * were called inactive; i = inactive; ? = inconclusive; . = no result given; ! = a repeat was not active. Rows were chosen to be rich in hits. Some 0.44% of all compounds tested hit in one or more screens of this group. The call rests on the fitted dose curve; in most records, active means well fitted curve in the direction sought with a large enough effect; inconclusive means small, poorly fitted or top-dose-only effect, or another doubt; inactive means no such curve, though single readings can be large; an effect the other way counts as inactive or inconclusive. Potency means the concentration at half of the fitted maximal effect.

SMILES	EPAC1 agonist	EPAC2 antag	EPAC1 antag	USP1 inh	EPAC2 agonist
COc1ccc(NC(=S)Nc2ccc3nsnc3c2)cc1	12%	?	?	5.6µM*	24%
NS(=O)(=O)c1ccc(N/N=C/c2ccccc2C(=O)O)c([N+](=O)[O-])c1	4%	-6%	?	-17%	6%
Cc1oc2c(cc(NS(=O)(=O)c3ccc(C(C)C)cc3)c3ccccc32)c1C(=O)O	-3%	-3%	-25%	28µM*!	?
CCOc1ccc(C(=O)Nc2cccc(NC(=O)c3ccc(C(C)(C)C)cc3)c2)cc1Br	.	.	.	2%	.
Cc1ccc(S(=O)(=O)/N=C2\C=C(NS(=O)(=O)c3ccccc3)C(=O)c3ccccc32)cc1	-4%	?	?	18µM*	18%
CCOC(=O)C1CCN(C(=O)Nc2ccc3nc(-c4ccco4)c(-c4ccco4)nc3c2)CC1	-1%	3%	?	?	3%
CCOc1ccc(NC(=O)c2cc3c(n(-c4ccc(OC)cc4)c2=O)CC(C)(C)CC3=O)cc1	.	.	.	-13%	.
C=CCN(CC=C)Cc1cc(=O)oc2cc(OC)c(Cl)cc12	-4%	32µM*	-20%	.	14%
CC1CCc2[nH]c3ccc(C(=O)N4CCCC(C(F)(F)F)C4)cc3c2C1 (configuration not stated)	112µM*	-29%	?	-12%	-14%
O=S(=O)(c1ccc(N=C2NN=C(c3cc(F)ccc3F)CS2)cc1)N1CCOCC1	3%	2%	-6%	?	4%
CC(=O)C1=C(C)OC2(O)c3ccccc3C(=O)C12O (configuration not stated)	4%	-24%	79µM*	8.9µM*	21%
CCc1cc(=O)oc2cc(C)cc(OCC(=O)N[C@@H](CSCc3ccccc3)C(=O)O)c12	-20%	56µM*	-16%	10%	7%
COc1cccc(OC)c1C(=O)Nc1nnc(C)s1	.	.	.	-10%	.
CC1CCCCC1NC(=O)COC(=O)c1c2c(nc3ccccc13)/C(=C\c1ccco1)CC2 (configuration not stated)	-27%	-2%	35µM*	?	-16%
COc1ccc(CN(C(=O)c2ccc(OCC(C)C)cc2)C2CCS(=O)(=O)C2)cc1 (configuration not stated)	.	.	.	2%	.
COc1ccccc1Nc1cc2cc(Br)ccc2c(=O)[nH]1	-1%	-3%	?	4.5µM*	13%
N#Cc1c(C(F)(F)F)cc(-c2ccc(Cl)cc2)[nH]c1=O	-15%	-9%	40µM*	-17%	-2%
COc1cccc(NC2=C(NCCO)C(=O)c3ccccc3C2=O)c1	3%	-16%	-7%	?	2%
O=C1NC(=O)C2(N1)c1ccccc1-c1ccccc12	-2%	8%	-13%	-21%	1%
Cc1ccc(S(=O)c2ccc([N+](=O)[O-])c3nonc23)cc1 (configuration not stated)	8%	50µM*	?	16µM*	29%
CCOc1ccccc1NC(=O)C(CC)n1c(C(=O)OC)cc2occc21 (configuration not stated)	.	.	.	-16%	.
O=C(Nc1ccc(N2CCOCC2)c2nonc12)C1CCCC1	-5%	3%	-11%	?	-5%
COc1cccc2c1C(=O)c1c(O)c3c(c(O)c1C2=O)C[C@](O)(C(C)=O)C[C@H]3O[C@@H]1C[C@@H](N)[C@@H](O)[C@@H](C)O1	5%	53%	41%	13µM*	0%
Cc1cc(/C=C2\SC(=S)NC2=O)c(C)n1-c1ccc(O)cc1	3%	?	?	-19%	-5%
CCCCC(CC)C(=O)Nc1ccc(Nc2ccccc2)cc1 (configuration not stated)	63µM*	-19%	40%	-13%	-13%
SMILES	EPAC1 agonist	EPAC2 antag	EPAC1 antag	USP1 inh	EPAC2 agonist
CCOC(=O)N1CCc2c(sc(NC(=O)c3ccc(S(=O)(=O)N4CCCC4)cc3)c2C#N)C1	-3%	-1%	-9%	-36%	5%
CCCN1C(=O)c2cccc3c(N4CCCCC4)ccc(c23)C1=O	?	34%	8%	-21%	100µM*
COc1cc(/C=C2\C(=N)N3N=C(S(C)(=O)=O)SC3=NC2=O)cc(OC)c1OCCOc1ccccc1C	4%	?	50µM*	?	10%
Cc1cc(C)c(S(=O)(=O)/N=C2\C=C(NS(=O)(=O)c3ccccc3)C(=O)c3ccccc32)c(C)c1	3%	?	-25%	?	6%
Cc1ccc(S(=O)(=O)N2[C@@H](c3ccccc3F)C(C(=O)O)=CC[C@H]2c2ccc(C(C)C)cc2)cc1	2%	-7%	-28%	-27%	-3%
Cc1c2ccccc2nc2c(F)c(NCCO)c(F)c(F)c12	8%	-4%	28µM*	?	-6%
O=C(NN=c1c(=O)c2ccccc2c1=O)c1ccccc1	4%	9%	4%	32µM*	12%
COC(=O)CSc1nc(C)cc(Oc2ccccc2)n1	-25%	-12%	50µM*	-1%	10%
O=C1c2cc(CO)cc(O)c2C(=O)c2c(O[C@@H]3OC(CO)[C@@H](O)[C@@H](O)[C@@H]3O)cccc21 (some centres not stated)	-8%	-13%	1%	-2%	2%
NC(=O)C1CCN(C(=O)c2ccc3c(c2)N(Cc2cccc(Cl)c2)C(=O)c2ccccc2S3(=O)=O)CC1	.	.	.	23%	.
Nc1nnc2c(n1)CCCC2	5%	11%	7%	16µM*	9%
Cc1ccc(NC(=O)CSCC(=O)N(C)CCOc2ccc(Cl)cc2)cc1	6%	-15%	1%	-17%	0%
Cc1ccc(S(=O)(=O)NC2=C(N3CCN(Cc4ccccc4)CC3)C(=O)c3ccccc3C2=O)cc1	5%	-4%	10%	-6%	4%
CCOC(=O)c1c(C)oc2nc(C)nc(NCc3cccc(Cl)c3)c12	.	.	.	2%	.
Cc1cc(NC(=O)CSc2nc3cc(Cl)ccc3s2)no1	6%	-1%	-4%	2%	4%
CN(CCc1ccccn1)C(=O)Nc1ccc(F)cc1	1%	5%	4%	-7%	6.3µM*
CC(C)COc1ccc(C(=O)N(Cc2ccc(N(C)C)cc2)Cc2ccco2)cc1	.	.	.	-8%	.
CCOc1cccc(CNc2ccc(O)cc2)c1OCc1ccc(Cl)cc1Cl	13%	?	50µM*	32µM*	-7%
C=C1CCN(C(Cc2ccccc2)C(=O)OC)S(=O)(=O)c2ccc(F)cc21 (configuration not stated)	-17%	56µM*	-20%	-24%	12%
CC(C)c1ccc(NC(=O)C2CCCN2S(=O)(=O)c2ccc3nc(-c4ccccc4)[nH]c3c2)cc1 (configuration not stated)	.	.	.	-16%	.
CN(C)c1ccc(CNC(=O)CCCN2C(=O)c3cccnc3Oc3ccc(Cl)cc32)cc1	.	.	.	-14%	.
Cc1cc2oc(C(=O)N(Cc3ccc(N(C)C)cc3)CC3CCCO3)c(C)c2cc1Cl (configuration not stated)	.	.	.	-14%	.

High-throughput results deposited in PubChem by National Center for Advancing Translational Sciences (NCATS).
